Experimental data: paper PMC7862700, “An all-to-all approach to the identification of sequence-specific readers for epigenetic DNA modifications on cytosine”

Key:
Assay in all cases: DAPPL (digital affinity profiling via proximity ligation, sequencing); 10 mM Tris-HCl pH 7.5, 50 mM NaCl, 1 mM DTT, 4% glycerol, room temperature, 30 min; GST-TFs on glutathione beads, 16-mer random dsDNA library, 0.1% formaldehyde crosslink after washing; high values mean tight binding
[1] = biological target: T1, FLI1 (Homo sapiens, UniProt Q01543 1-452); conditions: protein: recombinant; tags: N-terminal GST; dsDNA, one strand shown
T1 sequence: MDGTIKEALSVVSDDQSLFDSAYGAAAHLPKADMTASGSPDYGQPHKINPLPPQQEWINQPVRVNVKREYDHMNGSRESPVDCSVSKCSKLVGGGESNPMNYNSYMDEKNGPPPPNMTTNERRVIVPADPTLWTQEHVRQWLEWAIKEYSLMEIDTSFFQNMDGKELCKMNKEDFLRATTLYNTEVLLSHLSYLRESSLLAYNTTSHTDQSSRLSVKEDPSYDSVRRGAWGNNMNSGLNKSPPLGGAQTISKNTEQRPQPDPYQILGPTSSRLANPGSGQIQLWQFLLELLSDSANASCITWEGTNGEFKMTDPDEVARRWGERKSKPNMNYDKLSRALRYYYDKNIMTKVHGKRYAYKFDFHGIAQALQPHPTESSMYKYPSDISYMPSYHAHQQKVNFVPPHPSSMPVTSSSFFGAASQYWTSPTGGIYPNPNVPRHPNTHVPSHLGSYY
Method in brief: (§1)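 GST fusions of human transcription factors were expressed in yeast and captured with glutathione beads. Once given DNA barcodes and pooled alongside a tag-only sample, they were incubated for 30 min at room temperature with 200 nmole of a random double-stranded 16-mer DNA library in Tris/NaCl/DTT/glycerol buffer, then washed, crosslinked (0.1% formaldehyde), proximity-ligated, PCR-amplified and sequenced on an Illumina NextSeq500. The binding signal of each hexamer is its read frequency for a factor divided by its frequency for the tag-only sample.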

[2] = biological target: T2, ELK1 (Homo sapiens, UniProt P19419 1-428); conditions: protein: recombinant; tags: N-terminal GST; dsDNA, one strand shown
T2 sequence: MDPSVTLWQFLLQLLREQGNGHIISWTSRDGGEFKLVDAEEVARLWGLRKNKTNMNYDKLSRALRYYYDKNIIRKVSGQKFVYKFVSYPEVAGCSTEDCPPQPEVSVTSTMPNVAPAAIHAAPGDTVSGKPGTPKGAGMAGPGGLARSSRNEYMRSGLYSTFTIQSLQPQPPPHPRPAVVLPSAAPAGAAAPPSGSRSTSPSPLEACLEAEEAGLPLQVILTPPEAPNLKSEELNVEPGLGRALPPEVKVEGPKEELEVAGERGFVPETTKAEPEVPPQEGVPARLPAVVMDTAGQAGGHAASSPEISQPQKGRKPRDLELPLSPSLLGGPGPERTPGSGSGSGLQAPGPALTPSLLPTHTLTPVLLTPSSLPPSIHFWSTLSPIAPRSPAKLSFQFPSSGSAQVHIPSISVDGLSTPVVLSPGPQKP
Method in brief: as §1

[3] = biological target: T3, GABPA (Homo sapiens, UniProt Q06546 1-454); conditions: protein: recombinant; tags: N-terminal GST; dsDNA, one strand shown
T3 sequence: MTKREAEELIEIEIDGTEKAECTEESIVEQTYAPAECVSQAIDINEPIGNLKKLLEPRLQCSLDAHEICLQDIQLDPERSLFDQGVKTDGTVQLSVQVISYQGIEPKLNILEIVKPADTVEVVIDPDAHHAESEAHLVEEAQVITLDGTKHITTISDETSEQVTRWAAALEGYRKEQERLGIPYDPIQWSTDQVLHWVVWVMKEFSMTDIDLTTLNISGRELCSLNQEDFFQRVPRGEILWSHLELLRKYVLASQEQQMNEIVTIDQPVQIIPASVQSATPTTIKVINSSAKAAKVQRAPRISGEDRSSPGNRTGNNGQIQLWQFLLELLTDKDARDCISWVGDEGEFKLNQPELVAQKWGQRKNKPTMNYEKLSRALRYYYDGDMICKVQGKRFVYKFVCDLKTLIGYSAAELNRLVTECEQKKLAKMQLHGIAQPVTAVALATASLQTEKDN
Method in brief: as §1

[4] = biological target: T4, ERG (Homo sapiens, UniProt P11308 1-479); conditions: protein: recombinant; tags: N-terminal GST; dsDNA, one strand shown
T4 sequence: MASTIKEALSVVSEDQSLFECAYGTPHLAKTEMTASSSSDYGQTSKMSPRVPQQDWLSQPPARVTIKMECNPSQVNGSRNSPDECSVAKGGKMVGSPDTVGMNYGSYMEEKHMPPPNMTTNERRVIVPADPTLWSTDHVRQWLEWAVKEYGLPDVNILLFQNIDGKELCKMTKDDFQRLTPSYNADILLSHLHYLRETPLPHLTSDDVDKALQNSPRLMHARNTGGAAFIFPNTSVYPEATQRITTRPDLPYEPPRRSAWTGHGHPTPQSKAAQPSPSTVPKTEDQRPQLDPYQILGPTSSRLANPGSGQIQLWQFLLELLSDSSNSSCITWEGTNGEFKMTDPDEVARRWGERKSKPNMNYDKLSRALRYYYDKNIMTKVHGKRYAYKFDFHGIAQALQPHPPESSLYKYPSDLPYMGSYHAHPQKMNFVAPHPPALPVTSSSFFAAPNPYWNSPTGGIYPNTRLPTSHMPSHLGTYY
Method in brief: as §1

[5] = biological target: ELF1 (Homo sapiens, UniProt P32519 1-619); conditions: protein: recombinant; tags: N-terminal GST; dsDNA, one strand shown
Method in brief: as §1

[6] = biological target: T5, EHF (Homo sapiens, UniProt Q9NZC4 1-300); conditions: protein: recombinant; tags: N-terminal GST; dsDNA, one strand shown
T5 sequence: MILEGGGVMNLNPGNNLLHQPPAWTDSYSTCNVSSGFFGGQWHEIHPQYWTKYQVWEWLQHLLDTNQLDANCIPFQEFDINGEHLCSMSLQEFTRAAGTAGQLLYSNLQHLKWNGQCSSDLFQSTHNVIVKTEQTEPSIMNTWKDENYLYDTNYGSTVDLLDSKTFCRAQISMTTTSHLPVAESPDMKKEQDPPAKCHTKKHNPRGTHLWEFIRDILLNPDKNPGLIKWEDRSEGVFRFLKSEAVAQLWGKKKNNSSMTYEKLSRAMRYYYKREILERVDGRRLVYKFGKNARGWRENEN
Method in brief: as §1

[7] = biological target: SPI1 (Homo sapiens, UniProt P17947 1-270); conditions: protein: recombinant; tags: N-terminal GST; dsDNA, one strand shown
Method in brief: as §1

[8] = biological target: SPIB (Homo sapiens, UniProt Q01892 1-262); conditions: protein: recombinant; tags: N-terminal GST; dsDNA, one strand shown
Method in brief: as §1

[9] = biological target: T6, ELK3 (Homo sapiens, UniProt P41970 1-407); conditions: protein: recombinant; tags: N-terminal GST; dsDNA, one strand shown
T6 sequence: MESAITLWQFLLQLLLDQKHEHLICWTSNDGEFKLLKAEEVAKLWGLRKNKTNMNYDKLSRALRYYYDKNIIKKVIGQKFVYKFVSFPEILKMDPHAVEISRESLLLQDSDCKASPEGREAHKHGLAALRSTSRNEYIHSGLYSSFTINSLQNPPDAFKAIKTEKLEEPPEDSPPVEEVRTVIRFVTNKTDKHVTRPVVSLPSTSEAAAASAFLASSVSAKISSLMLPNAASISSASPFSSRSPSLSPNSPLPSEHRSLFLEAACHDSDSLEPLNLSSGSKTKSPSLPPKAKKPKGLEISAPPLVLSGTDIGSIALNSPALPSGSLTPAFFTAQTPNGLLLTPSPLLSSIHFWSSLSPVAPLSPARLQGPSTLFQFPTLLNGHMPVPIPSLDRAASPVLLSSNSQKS
Method in brief: as §1

[10] = biological target: T7, FEV (Homo sapiens, UniProt Q99581 1-238); conditions: protein: recombinant; tags: N-terminal GST; dsDNA, one strand shown
T7 sequence: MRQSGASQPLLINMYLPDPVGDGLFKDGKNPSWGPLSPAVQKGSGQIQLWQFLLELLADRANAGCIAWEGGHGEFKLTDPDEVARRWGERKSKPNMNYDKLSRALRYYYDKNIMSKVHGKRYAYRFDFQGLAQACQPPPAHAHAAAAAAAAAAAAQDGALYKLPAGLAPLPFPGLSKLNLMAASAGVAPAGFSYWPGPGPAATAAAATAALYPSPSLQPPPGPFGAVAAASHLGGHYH
Method in brief: as §1

[11] = biological target: ETV5 (Homo sapiens, UniProt P41161 1-510); conditions: protein: recombinant; tags: N-terminal GST; dsDNA, one strand shown
Method in brief: as §1

[12] = biological target: HSF1 (Homo sapiens, UniProt Q00613 1-529); conditions: protein: recombinant; tags: N-terminal GST; chain copies: 3; dsDNA, one strand shown
Method in brief: as §1

[13] = biological target: T8, SPIC (Homo sapiens, UniProt Q8N5J4 1-248); conditions: protein: recombinant; tags: N-terminal GST; dsDNA, one strand shown
T8 sequence: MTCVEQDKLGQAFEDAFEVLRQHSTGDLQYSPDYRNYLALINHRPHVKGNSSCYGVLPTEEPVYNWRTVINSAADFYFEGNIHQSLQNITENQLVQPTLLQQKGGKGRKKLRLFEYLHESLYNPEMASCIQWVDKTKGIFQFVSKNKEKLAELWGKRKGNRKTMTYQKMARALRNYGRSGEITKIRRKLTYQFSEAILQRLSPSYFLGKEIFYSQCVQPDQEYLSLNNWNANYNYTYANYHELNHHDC
Method in brief: as §1

[14] = biological target: ELF4 (Homo sapiens, UniProt Q99607 1-663); conditions: protein: recombinant; tags: N-terminal GST; dsDNA, one strand shown
Method in brief: as §1

[15] = biological target: T9, ELK4 (Homo sapiens, UniProt P28324-2 1-405); conditions: protein: recombinant; tags: N-terminal GST; dsDNA, one strand shown
T9 sequence: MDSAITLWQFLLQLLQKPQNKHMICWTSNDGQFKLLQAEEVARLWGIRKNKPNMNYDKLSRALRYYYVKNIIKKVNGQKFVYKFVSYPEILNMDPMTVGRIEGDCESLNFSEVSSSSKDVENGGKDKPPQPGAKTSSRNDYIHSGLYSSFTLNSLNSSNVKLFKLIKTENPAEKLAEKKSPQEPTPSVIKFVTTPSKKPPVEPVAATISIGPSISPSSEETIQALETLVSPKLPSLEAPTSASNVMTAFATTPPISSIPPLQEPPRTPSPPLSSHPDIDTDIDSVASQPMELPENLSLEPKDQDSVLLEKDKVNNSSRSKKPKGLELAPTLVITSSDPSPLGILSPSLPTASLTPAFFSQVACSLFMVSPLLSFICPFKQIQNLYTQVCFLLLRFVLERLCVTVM
Method in brief: as §1

[16] = biological target: T10, ETV2 (Homo sapiens, UniProt O00321 1-342); conditions: protein: recombinant; tags: N-terminal GST; dsDNA, one strand shown
T10 sequence: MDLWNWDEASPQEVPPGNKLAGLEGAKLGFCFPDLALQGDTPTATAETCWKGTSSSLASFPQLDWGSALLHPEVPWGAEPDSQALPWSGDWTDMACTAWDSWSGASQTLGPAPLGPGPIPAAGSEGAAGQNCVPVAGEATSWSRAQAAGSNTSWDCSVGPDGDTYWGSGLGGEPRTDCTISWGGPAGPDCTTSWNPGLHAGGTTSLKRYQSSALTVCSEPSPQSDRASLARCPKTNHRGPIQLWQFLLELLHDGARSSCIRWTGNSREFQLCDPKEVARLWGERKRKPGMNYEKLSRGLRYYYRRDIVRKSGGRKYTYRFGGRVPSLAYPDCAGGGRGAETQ
Method in brief: as §1

[17] = biological target: T11, ELF3 (Homo sapiens, UniProt P78545 1-371); conditions: protein: recombinant; tags: N-terminal GST; dsDNA, one strand shown
T11 sequence: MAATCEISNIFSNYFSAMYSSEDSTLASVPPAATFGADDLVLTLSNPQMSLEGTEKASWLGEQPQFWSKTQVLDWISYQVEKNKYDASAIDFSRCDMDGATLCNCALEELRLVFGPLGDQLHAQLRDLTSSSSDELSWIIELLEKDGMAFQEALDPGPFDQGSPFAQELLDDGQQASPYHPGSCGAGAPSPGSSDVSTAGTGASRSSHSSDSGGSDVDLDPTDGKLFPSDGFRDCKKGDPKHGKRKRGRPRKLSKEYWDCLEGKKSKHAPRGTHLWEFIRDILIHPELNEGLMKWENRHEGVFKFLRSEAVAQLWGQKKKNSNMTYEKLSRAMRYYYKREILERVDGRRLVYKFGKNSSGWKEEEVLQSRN
Method in brief: as §1

[18] = biological target: CRX (Homo sapiens, UniProt O43186 1-299); conditions: protein: recombinant; tags: N-terminal GST; dsDNA, one strand shown
Method in brief: as §1

[19] = biological target: ETV1 (Homo sapiens, UniProt P50549 1-477); conditions: protein: recombinant; tags: N-terminal GST; dsDNA, one strand shown
Method in brief: as §1

Sequence of ETV5 (P41161 whole entry): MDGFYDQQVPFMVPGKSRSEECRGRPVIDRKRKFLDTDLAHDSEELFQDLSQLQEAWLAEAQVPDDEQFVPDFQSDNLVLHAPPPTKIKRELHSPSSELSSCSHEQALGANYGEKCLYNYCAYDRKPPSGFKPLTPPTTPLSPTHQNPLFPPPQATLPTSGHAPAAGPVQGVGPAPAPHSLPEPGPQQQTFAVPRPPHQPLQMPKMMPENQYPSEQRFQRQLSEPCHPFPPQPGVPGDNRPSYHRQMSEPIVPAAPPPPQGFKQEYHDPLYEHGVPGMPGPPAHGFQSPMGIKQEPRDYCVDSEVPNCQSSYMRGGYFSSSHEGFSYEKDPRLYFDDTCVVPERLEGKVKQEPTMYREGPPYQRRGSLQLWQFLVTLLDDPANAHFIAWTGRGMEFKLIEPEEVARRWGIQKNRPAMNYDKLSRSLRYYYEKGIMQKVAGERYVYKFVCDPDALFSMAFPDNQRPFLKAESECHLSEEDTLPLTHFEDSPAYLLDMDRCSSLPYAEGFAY
Sequence of SPIB (Q01892 whole entry): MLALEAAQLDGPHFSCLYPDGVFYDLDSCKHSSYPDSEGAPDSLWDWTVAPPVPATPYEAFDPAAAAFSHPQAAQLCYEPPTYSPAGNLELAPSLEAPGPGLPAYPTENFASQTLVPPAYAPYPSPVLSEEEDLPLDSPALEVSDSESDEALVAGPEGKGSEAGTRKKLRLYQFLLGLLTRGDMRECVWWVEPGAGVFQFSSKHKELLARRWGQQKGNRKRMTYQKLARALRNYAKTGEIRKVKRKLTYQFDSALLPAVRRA
Sequence of ELF1 (P32519 whole entry): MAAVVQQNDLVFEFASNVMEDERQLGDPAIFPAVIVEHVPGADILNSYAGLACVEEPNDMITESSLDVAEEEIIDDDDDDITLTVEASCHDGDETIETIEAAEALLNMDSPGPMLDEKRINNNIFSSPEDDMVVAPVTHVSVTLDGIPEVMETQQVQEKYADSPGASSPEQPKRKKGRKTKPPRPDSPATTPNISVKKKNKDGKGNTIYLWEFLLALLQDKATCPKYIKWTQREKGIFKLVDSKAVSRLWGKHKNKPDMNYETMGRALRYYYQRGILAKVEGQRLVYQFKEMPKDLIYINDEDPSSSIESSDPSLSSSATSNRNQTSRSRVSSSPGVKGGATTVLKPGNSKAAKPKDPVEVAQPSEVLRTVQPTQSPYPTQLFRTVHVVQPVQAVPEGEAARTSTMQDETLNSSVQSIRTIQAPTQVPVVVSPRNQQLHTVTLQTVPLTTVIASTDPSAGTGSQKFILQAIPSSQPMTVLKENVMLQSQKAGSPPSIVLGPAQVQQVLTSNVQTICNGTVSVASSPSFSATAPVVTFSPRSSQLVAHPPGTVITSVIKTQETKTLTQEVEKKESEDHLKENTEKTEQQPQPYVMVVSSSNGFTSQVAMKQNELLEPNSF
Sequence of HSF1 (Q00613 whole entry): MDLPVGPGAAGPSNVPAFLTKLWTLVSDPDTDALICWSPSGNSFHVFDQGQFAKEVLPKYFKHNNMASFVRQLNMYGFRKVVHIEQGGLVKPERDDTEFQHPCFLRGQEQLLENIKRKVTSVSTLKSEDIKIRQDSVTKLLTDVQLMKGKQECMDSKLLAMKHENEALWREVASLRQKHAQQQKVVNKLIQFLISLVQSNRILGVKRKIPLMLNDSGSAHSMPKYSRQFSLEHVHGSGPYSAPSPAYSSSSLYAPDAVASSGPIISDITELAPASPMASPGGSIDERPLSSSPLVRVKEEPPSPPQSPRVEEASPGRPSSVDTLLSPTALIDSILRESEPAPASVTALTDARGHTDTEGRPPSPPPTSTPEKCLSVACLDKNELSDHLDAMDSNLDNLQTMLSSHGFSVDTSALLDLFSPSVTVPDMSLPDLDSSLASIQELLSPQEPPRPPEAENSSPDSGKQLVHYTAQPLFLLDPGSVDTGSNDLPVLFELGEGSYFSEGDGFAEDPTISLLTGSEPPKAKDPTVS
Sequence of CRX (O43186 whole entry): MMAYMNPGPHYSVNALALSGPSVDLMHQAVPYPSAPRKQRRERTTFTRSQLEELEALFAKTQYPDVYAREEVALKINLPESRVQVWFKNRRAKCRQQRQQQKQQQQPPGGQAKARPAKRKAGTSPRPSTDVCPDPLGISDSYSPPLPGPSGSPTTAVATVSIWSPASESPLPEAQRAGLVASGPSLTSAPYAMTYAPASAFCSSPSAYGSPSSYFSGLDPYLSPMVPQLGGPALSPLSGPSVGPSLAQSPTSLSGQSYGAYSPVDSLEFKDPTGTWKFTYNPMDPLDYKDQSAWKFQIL
Sequence of ELF4 (Q99607 whole entry): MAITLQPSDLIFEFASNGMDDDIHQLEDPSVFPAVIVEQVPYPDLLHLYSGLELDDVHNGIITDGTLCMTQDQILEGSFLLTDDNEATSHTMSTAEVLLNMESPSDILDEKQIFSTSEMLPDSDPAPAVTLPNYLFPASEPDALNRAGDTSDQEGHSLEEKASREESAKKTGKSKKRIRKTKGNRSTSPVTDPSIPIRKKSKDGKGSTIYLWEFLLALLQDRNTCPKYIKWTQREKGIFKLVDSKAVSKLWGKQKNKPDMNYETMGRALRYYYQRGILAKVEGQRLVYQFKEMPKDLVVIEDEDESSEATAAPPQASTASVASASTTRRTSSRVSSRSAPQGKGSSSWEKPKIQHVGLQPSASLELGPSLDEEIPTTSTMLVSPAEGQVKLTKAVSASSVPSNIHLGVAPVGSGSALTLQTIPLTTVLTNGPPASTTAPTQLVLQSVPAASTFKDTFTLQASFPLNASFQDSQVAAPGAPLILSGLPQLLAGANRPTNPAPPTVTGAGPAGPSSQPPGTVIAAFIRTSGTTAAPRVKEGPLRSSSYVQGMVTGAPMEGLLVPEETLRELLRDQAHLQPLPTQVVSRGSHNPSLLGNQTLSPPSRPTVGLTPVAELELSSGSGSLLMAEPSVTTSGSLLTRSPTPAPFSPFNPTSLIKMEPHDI
Sequence of ETV1 (P50549 whole entry): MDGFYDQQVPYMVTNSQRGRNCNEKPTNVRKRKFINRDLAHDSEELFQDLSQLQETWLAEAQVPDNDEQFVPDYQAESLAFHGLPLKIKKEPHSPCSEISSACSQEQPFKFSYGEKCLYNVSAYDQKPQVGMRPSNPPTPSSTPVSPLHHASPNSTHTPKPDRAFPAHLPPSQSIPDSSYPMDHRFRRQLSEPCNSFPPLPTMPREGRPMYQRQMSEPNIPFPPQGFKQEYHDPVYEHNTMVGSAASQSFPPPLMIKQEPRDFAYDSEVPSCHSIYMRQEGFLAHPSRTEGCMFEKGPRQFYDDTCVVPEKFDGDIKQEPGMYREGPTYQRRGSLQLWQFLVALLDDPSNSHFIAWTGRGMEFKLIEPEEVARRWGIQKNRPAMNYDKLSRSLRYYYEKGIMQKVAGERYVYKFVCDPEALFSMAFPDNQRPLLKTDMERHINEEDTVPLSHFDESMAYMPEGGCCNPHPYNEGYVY

CTCGGC was tested, and the binding signal [1] was 1.47 fold enrichment (6-mer frequency, TF over GST control), the binding signal [2] was 1.33 fold enrichment (6-mer frequency, TF over GST control) and the binding signal [3] was 1.39 fold enrichment (6-mer frequency, TF over GST control). For the same sequence, the binding signal [4] was 1.26 fold enrichment (6-mer frequency, TF over GST control), the binding signal [5] was 1.38 fold enrichment (6-mer frequency, TF over GST control) and the binding signal [6] was 1.52 fold enrichment (6-mer frequency, TF over GST control). For the same sequence, the binding signal [7] was 1.45 fold enrichment (6-mer frequency, TF over GST control), the binding signal [8] was 1.27 fold enrichment (6-mer frequency, TF over GST control) and the binding signal [9] was 1.39 fold enrichment (6-mer frequency, TF over GST control). For the same sequence, the binding signal [10] was 1.29 fold enrichment (6-mer frequency, TF over GST control), the binding signal [11] was 1.41 fold enrichment (6-mer frequency, TF over GST control) and the binding signal [12] was 1.31 fold enrichment (6-mer frequency, TF over GST control). For the same sequence, the binding signal [13] was 1.26 fold enrichment (6-mer frequency, TF over GST control), the binding signal [14] was 1.56 fold enrichment (6-mer frequency, TF over GST control) and the binding signal [15] was 1.39 fold enrichment (6-mer frequency, TF over GST control). The binding signal [16] was 1.34 fold enrichment (6-mer frequency, TF over GST control), the binding signal [17] was 1.52 fold enrichment (6-mer frequency, TF over GST control) and the binding signal [18] was 1.13 fold enrichment (6-mer frequency, TF over GST control). For the same sequence, the binding signal [19] was 1.54 fold enrichment (6-mer frequency, TF over GST control).
